# Tgondii IFNg: T. gondii growth inhibition with IFN-gamma, primary screen, cell-based | activity change, negative = inhibition, % (concentration not given with the values) | Toxoplasma gondii growth in IFN-gamma-treated host cells; stronger effect = lower value | 69,000 compounds, 3.8% hits; in the data active = activity change below about -70%, passing the limit was not always enough;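 note: host cells are HeLa cells infected with Toxoplasma gondii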
# An asterisk follows results filed as active; ! = not active in a repeat. The sample as a whole holds a higher share of hits than the screen did.
SMILES,Tgondii IFNg
COc1ccc(-c2cc(C(=O)Nc3ncc(-c4ccc(F)cc4)n3C)on2)cc1,-3
CC(C)(C)C1CCC(CC2C(=O)C(=O)c3ccccc3C2=O)CC1 (configuration not stated),-86*
CN(C)C(=O)N1CC(=O)NCC12CCN(C(=O)Nc1ccccc1)C2 (configuration not stated),5
CN1CC(=O)N(c2cccc(F)c2)CC12CCN(S(=O)(=O)C1CC1)C2 (configuration not stated),6
N#CCNC(=O)c1ccc(-c2ccnc(Nc3ccc(N4CCOCC4)cc3)n2)cc1,-80*
CCN(C(=O)c1cnc(NC)nc1)C1CCN(C)CC1,-1
CCc1nnsc1C(=O)N1CCOC(Cc2ccc(OC)cc2)C1 (configuration not stated),-4
Cc1cc(C)n(Cc2nc(-c3ccc(NC(=O)Cc4ccccc4F)cc3)oc2C)n1,-8
O=C(COc1cccc2ccccc12)NCCNC(=O)c1nc(C2CCCCC2)no1,10
O[C@H]1CCN(c2ccc(-c3nc(-c4cccc(C(F)(F)F)c4)no3)cn2)C1,-26
CCN1CC[C@@]2(C(=O)N(C)C)CCN(C(=O)Cc3cccc(OC)c3)CC[C@H]12,-20
CN1CCC(CNC(=O)c2ccc3c4c([nH]c3c2)CCCC4)C1 (configuration not stated),0
COc1cc(OC)cc(C(=O)NCCc2csc(-c3ccc(F)cc3)n2)c1,27
CC(C)N(C)C(=O)C1=NOC2(CCN(C(=O)c3ccccn3)C2)C1 (configuration not stated),0
CCOc1ccc(-c2nc3c(s2)CN(S(=O)(=O)c2ccc(F)cc2F)CC3)cc1,92
CN(C)CCNC(=O)c1ccnn1-c1ccc2ccccn12,-40
CCc1ccccc1NC(=O)N1CCC2(CC1)c1cccn1-c1ccc(C)cc1N2CC,206
C=CCN1CCOCC2(C1)CN(Cc1nccs1)CCO2 (configuration not stated),95
Cc1nc(COC[C@]23COC[C@H]2CN(C(=O)CN(C)C)C3)cs1,74
c1ccc(CSc2nccc(-c3ccc4c(c3)CCO4)n2)cc1,-81*
OCc1cc2ncnc(Nc3ccc(O)c(Br)c3)c2cc1CO,-70
COc1ccccc1N1CCN(CCCCNC(=O)c2ccc(-c3ccc(C(C)=O)cc3)cc2)CC1,7
COC(=O)c1c(NCC(C)C)c2cccc(Cl)c2[nH]c1=O,-7
CCc1ccccc1NC(=O)C(=O)N1CCOC2(CNCCOC2)C1 (configuration not stated),-23
CCCCn1nc(C)c2c1NC(=O)CC2C1CCNCC1 (configuration not stated),-37
SMILES,Tgondii IFNg
Cc1noc(C2CCCN2C(=O)c2cccc(NCc3sccc3C)c2)n1 (configuration not stated),-2
O=C(NCCc1csc(-c2ccc(F)cc2)n1)c1ccccc1,-81*
Cc1ncc(-c2ccc(NS(=O)(=O)c3ccc4c5c(cccc35)CC4)cc2)o1,3
CCc1c(-c2nc(CCN(C)C(=O)c3cccn3C)no2)[nH]c2ccc(C)cc12,-91*
CC(C)n1cc(-c2cc(C(=O)N3CCC(C)(C)C3)c3cc(F)ccc3n2)cn1,10
O=C(O)CCn1c(-c2cccc3ccccc23)n[nH]c1=O,22
Cc1nc2ccc(NS(=O)(=O)c3ccc(F)c(Cl)c3)cc2o1,-3
COc1ccccc1C(=O)N1CCc2c([nH]c3ccccc23)C1c1ccc(Cl)cc1 (configuration not stated),31
COc1ccc(CCN2CN=C(NS(=O)(=O)c3ccc(C)cc3)NC2)cc1OC,-18
CCCN1C(=O)CCc2cc(NC(C)=O)ccc21,30
Nc1nc(NCc2ccccc2)nc(-c2cccc(O)c2)n1,-11
C=CCn1c2ccccc2n2c(C(=O)CC)c(-c3ccccc3)nc12,-98*
Cc1ccc(-c2cc(C(F)(F)F)nn2-c2nc(-c3ccccc3)cs2)cc1,-42
Cc1cc(C)n(CCCC(=O)Nc2cnc3n2CCCC3)n1,-1
COc1ccc(Cc2cnc(N)nc2N)cc1OC,-79*
CN(CCNC(=O)C1(c2cccs2)CC1(C)C)S(C)(=O)=O (configuration not stated),7
Cc1ccsc1[C@@H]1CCN(C(=O)c2ccc3c(c2)nnn3C)C[C@H]1O,-8
C[C@@H]1CN([C@H](C)CO)C(=O)Cc2cc(NC(=O)C3CCCCC3)ccc2O[C@H]1CN(C)Cc1ccc(Cl)c(Cl)c1,-72*
Cc1cccc(-c2ccc(C3[C@@H]4CN(C(=O)c5ccncc5)C[C@H]3N4)cc2)c1 (some centres not stated),-7
O=C(Nc1ccccc1)Nc1ccc(Cl)cc1SCc1ccccc1,-77*
CNC(=O)c1cc(=O)n(CC(=O)Nc2ccc(F)cc2)c2ccccc12,21
Cc1cc(C(=O)Nc2ccc3c(c2)C(=O)N(C)[C@@H]2CC[C@@H](CC(=O)NCc4ccc(-c5ccccc5)cc4)O[C@@H]2CO3)no1,-60
COc1cc2nccc(Oc3ccc(NC(=O)Nc4cc(C)on4)c(Cl)c3)c2cc1OC,-81*
CN(CCc1cn[nH]c1)C(=O)c1ccc(CC2CCCNC2)cc1 (configuration not stated),-3
COc1ccccc1OCC(=O)O,25
SMILES,Tgondii IFNg
COc1cc(CCc2cc(=O)n3[nH]cc(-c4ccccc4)c3n2)on1,333
Cc1cccc(C(=O)NCCc2csc(-c3ccccc3)n2)c1,152
Cc1oc(-c2ccccc2)nc1Cc1noc(-c2ccncc2)n1,7
Cc1oc(-c2ccc(C(=O)NCCc3cnc[nH]3)cc2)nc1CN1CCN(c2ccccc2)CC1,-110*
Cc1noc(-c2ccccc2OCC(=O)O)n1,62
COc1cccc(OC)c1C(=O)N1CCN(C(=O)c2cnc(N)nc2C)CC1,-1
c1ccc2c(c1)OCC(c1csc3ncnc(N4CCCCC4)c13)O2 (configuration not stated),-90*
COCCN(Cc1ccc2c(c1)CCCN2C)S(=O)(=O)c1ccc2[nH]c(=O)ccc2c1,8
COc1ccc(CNC(=O)Cn2c(N)nc(C)c(C)c2=O)cc1,-29
O=C(c1ccc(=O)[nH]c1)N1CCC(CCn2cccn2)CC1,6
COc1cc(-c2nccn2CCCn2nc(C)nc2C)ccc1O,2
CCN(CC)CCCNC(=O)c1ccc2ccc(N3CCC(C)CC3)n2c1,-46
Cc1cccc(-c2cc3nc4c(c(=O)n3[nH]2)CCC4)c1,-100*
COc1cccc(NC(=O)NC(c2nnc3n2CCNCC3)C(C)C)c1 (configuration not stated),79
O=C(CC1=CCNCC1)N1CCC(c2n[nH]c(=O)n2-c2ccccc2)CC1,-73*
COc1ccc(C#Cc2cccc(-c3nc(C(=O)NCCCN4CCOCC4)cc4c3[C@@H](CCO)N(S(=O)C(C)(C)C)C4)c2)cc1OC (some centres not stated),23
Cc1cccnc1N1CCN(C(=O)c2cn(CC3CCCNC3)nn2)CC1 (configuration not stated),2
O=C(Nc1cccc(OCCN2CCOCC2)c1)c1csc2c1CCCC2,14
COc1ccc(NC(=O)C(=O)NCCc2csc(-c3ccc(F)cc3)n2)cc1OC,52
Cc1ccc(S(=O)(=O)N2CCC(c3nnc(-c4cnc(C)cn4)o3)C2)cc1 (configuration not stated),-11

# Compound activity deposited in PubChem by Broad Institute.
